IL-1B inflam inh – qHTS for Inhibitors of Inflammasome Signaling: IL-1-beta AlphaLISA Primary Screen; THP-1 LPS/ATP IL-1B secretion, AlphaLISA, 16 h; active compounds read low; activity change, % at 57.5 µM; 360,000 compounds, 4.7% hits; AID 743279, 2014; in the data active means activity change below about -50%; inconclusive means mostly about -30% to -49%
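THP-1 cells pretreated 1 hr with compounds (up to 57.5 uM final), then stimulated with LPS (250 ng/mL final) plus ATP (1.25 mM final); secreted IL-1B measured by AlphaLISA after 16 hr, decreased signal indicating inhibition.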
ELG1 repair inh – qHTS screen for small molecules that inhibit ELG1-dependent DNA repair in human embryonic kidney (HEK293T) cells expressing luciferase-tagged ELG1; 330,000 compounds, 2.3% hits; HEK293T ELG1-luciferase reporter, luminescence, 16 h; DNA damage induced by 5-fluorouridine; Potency, µM (highest dose often 46.1 µM), for inactives: top-dose activity change, negative = inhibition, hits mostly inhibitors; further: potency means the concentration at half of the fitted maximal effect; nearly all actives have a fitted effect of over 55% in size
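Cells (2,000 per well) received 5-fluorouridine plus test compound or DMSO and were incubated 16 hr at 37 °C, 5% CO2. Luciferase activity was read by luminescence 30 min after ONE-Glo addition; signal suppression marked inhibition of damage-induced ELG1 function.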
TDP1 cell CPT – qHTS for Inhibitors of human tyrosyl-DNA phosphodiesterase 1 (TDP1): qHTS in cells in presence of CPT. Potency, µM (series often up to 46.2 µM), inactives show at the top dose activity change, negative = growth inhibition, usual class: inhibitors. chicken DT40 Tdp1-/-;hTDP1 cells + 20 nM CPT, ATP luminescence, 48 h. 420,000 compounds, 12% hits; further: potency means the concentration at half of the fitted maximal effect; nearly all actives have a fitted effect of over 55% in size
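Cell growth measured by CellTiter-Glo luminescence after a minimum 48 h, 37 C compound exposure with 20 nM CPT in Tdp1-knockout DT40 cells stably expressing hTDP1, seeded 400/well; qHTS titration format.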
Gal4-VP16 FLuc – VP16 counterscreen qHTS for inhibitors of ROR gamma transcriptional activity | Drosophila S2 Gal4-VP16 UAS-luciferase, luminescence, 20 h | Potency, µM (top dose mostly 53.6 µM), for inactives: at the top dose activity, negative = inhibition, usual class: inhibitors | 310,000 compounds, 3.5% hits;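 further: Gal4-VP16 expression switched on by copper sulfate through the metallothionein promoter; potency means the concentration at half of the fitted maximal effect; nearly all actives have a fitted effect of over 50% in size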
DT40 TDP1 no CPT – qHTS for Inhibitors of human tyrosyl-DNA phosphodiesterase 1 (TDP1): qHTS in cells in absence of CPT | Potency, µM (top dose mostly 46.2 µM), without a hit: at the highest dose activity change, negative = growth inhibition, hits mostly inhibitors | DT40 Tdp1-/- hTDP1 cells, no CPT, ATP luminescence, 48 h | AID 686978, 2013 | 420,000 compounds, 15% hits; further: potency means the concentration at half of the fitted maximal effect; nearly all actives have a fitted effect of over 55% in size
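Chicken DT40 Tdp1-/- cells stably complemented with human TDP1 were seeded at 400 cells/well with DMSO in place of 20 nM camptothecin. After compound pinning, cells grew at least 48 hr at 37 °C; viability read by CellTiter-Glo luminescence.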
RORgamma inh – qHTS for inhibitors of ROR gamma transcriptional activity. Potency, µM (series often up to 53.6 µM), for the others: top-dose activity change, negative = inhibition, actives largely listed as inhibitors. Nuclear receptor ROR-gamma (Mus musculus), P51450. 310,000 compounds, 5.4% hits. Drosophila S2 Gal4-RORgamma UAS-luciferase reporter, 20 h; further: potency means the concentration at half of the fitted maximal effect; nearly all actives have a fitted effect of over 60% in size
Target sequence (P51450 whole entry, looked up, the tested form may be a part): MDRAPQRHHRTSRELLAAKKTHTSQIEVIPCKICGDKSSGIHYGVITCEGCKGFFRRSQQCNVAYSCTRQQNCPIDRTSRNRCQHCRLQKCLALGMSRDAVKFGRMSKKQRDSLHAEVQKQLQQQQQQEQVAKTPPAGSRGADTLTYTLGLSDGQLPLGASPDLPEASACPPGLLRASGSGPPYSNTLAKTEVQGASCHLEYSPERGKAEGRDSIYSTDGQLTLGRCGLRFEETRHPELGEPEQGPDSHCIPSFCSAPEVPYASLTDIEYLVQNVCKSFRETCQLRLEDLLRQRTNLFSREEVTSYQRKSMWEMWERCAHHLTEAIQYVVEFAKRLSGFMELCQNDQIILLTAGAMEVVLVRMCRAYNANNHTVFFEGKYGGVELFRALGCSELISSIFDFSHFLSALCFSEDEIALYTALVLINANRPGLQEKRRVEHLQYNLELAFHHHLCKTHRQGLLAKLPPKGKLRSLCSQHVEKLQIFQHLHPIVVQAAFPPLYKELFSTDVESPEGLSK
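Stable Schneider cell line, Gal4 DNA-binding domain fused to ROR gamma, UAS-luciferase. Cmpd 1 hr RT → CuSO4 700 uM final → 20 hr RT → luciferase reagent 10 min → luminescence.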
* hit, by the source's call; ? = inconclusive; / = no result given; [ ] = another dose, or the depositor's remark. An excerpt weighted towards active compounds, which were near 21% of everything screened. Unless noted, the call rests on the fitted dose curve; in most records, active means well fitted curve in the direction sought with a large enough effect; inconclusive means small, poorly fitted or top-dose-only effect, or another doubt; inactive means no such curve, though single readings can be large; an effect the other way counts as inactive or inconclusive. On the % scale 0 is the no-effect control and ±100 the full control effect.

SMILES	IL-1B inflam inh	ELG1 repair inh	TDP1 cell CPT	Gal4-VP16 FLuc	DT40 TDP1 no CPT	RORgamma inh
CCOC(=O)N(C)c1c(CC)nc2c(OCC(=O)C(C)(C)C)cccn12	8	/	-22%	/	-20%	/
Cc1cc(/C=C2/SC(=S)N(c3cccc(C(F)(F)F)c3)C2=O)c(C)n1-c1cccnc1	?	/	0.73µM*	/	0.73µM*	/
Cc1ccc(Cl)cc1Nc1nn2c(=O)c3ccc(C(=O)NC4CCC(C)CC4)cc3nc2s1 (stereo not drawn)	/	/	-27%	/	?	/
O=C(O)CCNc1ccc(NCCC(=O)O)c2c1C(=O)c1ccccc1C2=O	0	-30%	?	?	?	-44%
CC1(C)Cc2c(sc3nnn(Cc4ccc(Cl)cc4)c(=O)c23)CO1	-9	?	?	?	13µM*	?
COc1ccccc1NS(=O)(=O)c1cccc(C(=O)NCC(c2ccccc2OC)N2CCCC2)c1 (stereo not drawn)	-5	-8%	?	/	?	/
COc1ccc([C@H]2CC(=O)C=C(c3ccccc3-c3ccccc3)C2)cc1	26	?	23µM*	/	23µM*	/
CCOC(=O)Cn1nc(/C=C/c2ccc(C(C)C)cc2)ccc1=O	-28	?	15µM*	-6%	?	?
O=[N+]([O-])c1ccc(-n2nnnc2-c2ccccc2)cc1	12	1%	?	8%	?	-5%
CCN(c1ccccc1)S(=O)(=O)c1cccc(C(=O)NCC(c2cccs2)N2CCOCC2)c1 (stereo not drawn)	?	-15%	21µM*	/	?	/
COc1ccc(C(=O)c2cnc3ccc(C)cc3c2S(=O)(=O)c2ccccc2)cc1	/	/	16µM*	/	18µM*	/
Cc1ccccc1-c1cn(-c2ccccc2)c(=S)[nH]1	-3	0%	?	10µM*	?	3.2µM*
Cn1cc(C(=O)NCCc2ccc(Cl)cc2)c(=O)c2cc(S(=O)(=O)N3CCCCC3)ccc21	/	/	-5%	/	9%	/
CCN(CC)CCn1c(-c2ccccc2)csc1=Nc1ccccc1	/	/	?	/	16µM*	/
CCCc1ccc2oc(C(=O)N3CCC[C@H]3CO)c(C)c2c1	-9	?	-27%	5%	?	?
CCNc1ncc2nc(-c3cn(C)c4ccccc34)c(=O)n(C[C@H]3CCCO3)c2n1	/	/	5%	13%	-3%	-14%
COc1ccc(CNCc2c(C(=O)O)n(Cc3ccc(F)cc3)c3cc(C)ccc23)cc1OC	/	/	21µM*	/	23µM*	/
CC(C)C[C@@H]1Cc2[nH]c(=S)[nH]c(=O)c2[C@H](C)O1	16	/	0%	/	?	/
Cc1ccc2nc(-c3ccc(O)cc3)c(Nc3ccc4c(c3)OCCO4)n2c1	-22	16%	?	6%	?	-38%
O=C(CN1CCc2ccccc21)Nc1ccc2c(c1)OCCCO2	-11	?	-28%	/	?	/
CS(=O)(=O)Cc1nc2ccccc2oc1=O	10	-25%	6.5µM*	-13%	6.5µM*	?
COCCN(C(=S)Nc1cc(C)cc(C)c1)C(C)c1cccs1 (stereo not drawn)	-10	-18%	18µM*	22µM*	?	10µM*
Cc1ccc(NC(=O)c2ccccc2SCC(=O)N2CCCC2)cc1S(=O)(=O)N(C)C	2	7%	-6%	1%	-12%	6%
CC1(C)Cc2c(sc3nc(SCC(=O)O)[nH]c(=O)c23)CO1	-8	0%	-5%	2%	-7%	15%[10 µM]
CCN1CCN(c2cc(C)c3cc(NC(=S)NCCN(C)C)ccc3n2)CC1	-52*	-3%	?	-4%	21µM*	-5%
SMILES	IL-1B inflam inh	ELG1 repair inh	TDP1 cell CPT	Gal4-VP16 FLuc	DT40 TDP1 no CPT	RORgamma inh
O=C(Nc1ccc(Cl)c(C(F)(F)F)c1)C(Cc1ccccc1)NS(=O)(=O)c1ccc(Br)s1 (stereo not drawn)	/	/	-9%	/	-22%	/
COc1ccc(C(=O)Nc2ccc(S(=O)(=O)Nc3cc(C)nc(C)n3)cc2)c(OC)c1	13	2%	21µM*	-1%	23µM*	13%
COc1ccc(CC(C(=O)Nc2ccc(OC)cc2)c2nn[nH]n2)cc1 (stereo not drawn)	27	-13%	0%	7%	19%	-22%
COc1ccc2nc(N(CCN(C)C)C(=O)c3ccc4ncsc4c3)sc2c1	18	/	-2%	/	-19%	/
CC1C(=O)N(Cc2cn(CCC3OCCCO3)nn2)CCS(=O)(=O)N1Cc1ccc(-c2ccccc2)cc1 (stereo not drawn)	-11	/	?	/	16µM*	/
COc1cccc(N2CCN(C(=O)C3Cc4ccccc4N3C(C)=O)CC2)c1 (stereo not drawn)	/	/	?	/	-26%	/
CC(C)(C)c1ccc(C(=O)/C=C2\NC(=O)CS2)cc1	-23	?	15µM*	10µM*	18µM*	3.2µM*
COc1cccc(NC(=O)c2ccc(C(=O)c3ccccc3)o2)c1	?	?	?	1%	18µM*	?
COc1ccc(CCC(=O)c2c(O)cc(O[C@@H]3O[C@H](CO)[C@@H](O)[C@H](O)[C@H]3O[C@@H]3O[C@@H](C)[C@H](O)[C@@H](O)[C@H]3O)cc2O)cc1O	/	/	/	8%	/	-5%
CCOc1ccccc1C1N=C(c2ccc(OC)cc2)CC(c2ccccc2O)N1 (stereo not drawn)	-14	?	21µM*	-4%	16µM*	-38%
Cc1nc2cc(NC(=O)[C@@H]3C[C@@H](Sc4ccccn4)CN3Cc3ccc4c(c3)OCCO4)ccc2s1	/	/	8%[9.04 µM]	/	-9%	/
Cc1cc(Cl)ccc1C(O)c1ncc(-c2ccccc2Cl)[nH]1 (stereo not drawn)	-5	/	21µM*	/	?	/
FC(F)(F)c1cnc(N2CCN(C(=S)NCc3ccccc3)CC2)c(Cl)c1	-93*	?	?	-15%	21µM*	-10%
Cc1[nH]c2ccccc2c1/C=N/NC(=O)c1cccs1	52	?	?	-6%	-7%	?

Screening data as filed in PubChem.
